We go through 28 compounds from PubChem BioAssay (NCATS).

Inconclusive results are not listed. Unmarked numbers belong to inactive results. Active and inactive are the calls of the source. Calls come from the whole dose curve; as a rule, active = well fitted cell-killing curve with a large enough effect; inconclusive = small, poorly fitted or top-dose-only effect, or effect the other way; inactive = no such curve, though single readings can be large or run the other way.

Experiment [1] in a line: Viability qHTS for spleen associated tyrosine kinase inhibitor (SYKi) naive MV4-11 cells (AID 1963823). Note: nearly all actives have a fitted effect of over 40% in size. The procedure, abridged: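 Luminescence from CellTiter-Glo, developed 10 min at room temperature, gave viability of MV4-11 cells never exposed to SYK inhibitor. Cells (500/well) had been incubated with compounds for 72 hr under standard culture conditions.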
(Quantitative high-throughput screening tests each substance at several concentrations.)

Experiment [2] can be described thus: Viability qHTS for spleen associated tyrosine kinase inhibitor (SYKi) drug resistant MV4-11 cells (AID 1963824). Note: nearly all actives have a fitted effect of over 35% in size. The procedure, abridged:
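SYK-inhibitor-resistant MV4-11 AML cells were seeded at 500 per well onto compound and cultured 72 hours (37 °C, 5% CO2). CellTiter-Glo was then added, and after 10 min at room temperature, luminescence gave viability.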
Potency is the fitted concentration of half-maximal effect.

Turning to `C/C=C/C=C/C=C/C(=O)O[C@@H]1C=C(CO)C(O)(C(=O)O)[C@@]2(C)CCCC(C)(C)[C@H]12` (stereo partly specified), the Potency result in experiment [1] and in experiment [2] was “inactive” in each case.

As for `CC1(C)COC(=O)[C@@H]1O[C@@H]1O[C@H](CO)[C@@H](O)[C@H](O)[C@H]1O`, the Potency result in experiment [1] and in experiment [2] was “inactive” in each case.

With `C[C@@H]1[C@H]2[C@H](O[C@@H]3O[C@H](CO)[C@@H](O)[C@H](O)[C@H]3O)OC=C(C(=O)O)[C@H]2C[C@@H]1OC(=O)/C=C/c1ccc(O)cc1`, the Potency entry in experiment [1] and in experiment [2] was “inactive” in each case.

Turning to `CC(C)NC[C@H](O)COc1ccc(CCOCC2CC2)cc1`, the Potency result in experiment [1] and in experiment [2] was “inactive” each time.

Turning to `CC(NC(=O)CC(=O)O)C(=O)Nc1ccccc1C(N)=O` (stereo unspecified), the Potency result in experiment [1] and in experiment [2] was “inactive” each time.

Regarding `O=C(O)/C=C/c1ccc2occc2c1O[C@@H]1O[C@H](CO)[C@@H](O)[C@H](O)[C@H]1O`, the Potency result in experiment [1] and in experiment [2] was “inactive” throughout.

As to `CCOc1ccc(-c2nc(-c3cccc4c3CCC4NCCO)no2)cc1OCC` (stereo unspecified), the Potency in experiment [1] and in experiment [2] was 13 µM (active) each time.

For `O=C(O)c1ccc(O)c2ncc(N3CCCN(CCc4cccc5ccccc45)CC3)cc12`, the Potency in experiment [1] was 18.4 µM (active); in experiment [2], 10.3 µM (active).

Turning to `Nc1ncnc2c1nc(Cl)n2C1OC2COP(=O)(O)OC2C1O` (stereo unspecified), the Potency was 0.517 µM (active) in experiment [1] and 0.461 µM (active) in experiment [2].

Take `C/C(=C\CC[C@@H](C)[C@H]1CC(O)[C@@]2(C)C3CC[C@H]4C(C)(C)[C@@H](OC5OCC(O)C(O)C5OC5OC(CO)C(O)C(O)C5O)CC[C@@]45C[C@@]35CC(O)[C@]12C)C(=O)O` (stereo partly specified): the Potency entry in experiment [1] and in experiment [2] was “inactive” throughout.

Consider `CN[C@@H]1[C@@H](O)[C@@H](O[C@@H]2[C@@H](O)[C@H](O[C@H]3O[C@H](CN)[C@@H](O)[C@H](O)[C@H]3O)[C@@H](N)C[C@H]2NC(=O)[C@@H](O)CN)OC[C@]1(C)O`, for which the Potency entry in experiment [1] and in experiment [2] was “inactive” each time.

For `C=C1C(=O)OC2/C=C(/C)C3=CC(=O)C(C)(CC(OC(=O)/C(C)=C/COC(C)=O)C12)O3` (stereo unspecified), the Potency was 0.893 µM (active) in experiment [1] and 0.796 µM (active) in experiment [2].

As for `CC(C)Nc1cccnc1N1CCN(C(=O)c2cc3cc(NS(C)(=O)=O)ccc3[nH]2)CC1`, the Potency entry in experiment [1] and in experiment [2] was “inactive” in each case.

Take `CC1COC2(OC3CC4C5CC(O[C@@H]6O[C@H](C)[C@@H](O[C@@H]7O[C@@H](C)[C@H](O)[C@@H](O)[C@H]7O)[C@H](O)[C@H]6O)C6CC(O)CCC6(C)C5CCC4(C)C3C2C)C(O)C1` (stereo partly specified): the Potency entry in experiment [1] and in experiment [2] was “inactive” each time.

In the case of `CC1(C(=O)Nc2ccc(F)nc2)CCCN1c1nc(Nc2cc(C3CC3)[nH]n2)c2cccn2n1` (stereo unspecified), the Potency was 1.46 µM (active) in experiment [1] and 1.64 µM (active) in experiment [2].

Consider `CCOc1ccc(-c2cc(NC(=O)c3c(F)cccc3F)c(C(=O)O)s2)cc1`, for which the Potency entry in experiment [1] and in experiment [2] was “inactive” in each case.

As to `O=C1NC(=O)[C@@H](c2cn3c4c(cccc24)CCC3)[C@@H]1c1c[nH]c2ccccc12`, the Potency in experiment [1] was 1.18 µM (active); in experiment [2] it was 1.32 µM (active).

As for `CCc1cccc(CC)c1-n1c(C=C(C)C)c(C(=O)N2CCNCC2)cc(-c2nc(-c3ccc(C(F)(F)F)cc3)cs2)c1=O`, the Potency entry in experiment [1] and in experiment [2] was “inactive” each time.

Regarding `COC(=O)C1=CO[C@@H](O[C@@H]2O[C@H](CO)[C@@H](O)[C@H](O)[C@H]2O)[C@H]2[C@@H]1C=C[C@@]21C=C([C@H](C)O)C(=O)O1`, the Potency entry in experiment [1] and in experiment [2] was “inactive” throughout.

`Cc1cc(C)cc(C(=O)NOCCCCCC(=O)NO)c1`: the Potency in experiment [1] is 0.92 µM (active); in experiment [2], 0.58 µM (active).

For `C=C1C(=O)O[C@@H]2[C@H]1[C@H](O)C[C@]1(C)[C@@H](O)CC=C(C)[C@@H]21`, the values for the Potency in experiment [1] and in experiment [2] were 9.2 µM (active) and 4.11 µM (active), respectively.

For the compound `CC(=O)N1CCc2ccc(O)c(OC3OC(COC4OCC(O)(CO)C4O)C(O)C(O)C3O)c2C1Cc1ccc(O)cc1` (stereo unspecified), the Potency result in experiment [1] and in experiment [2] was “inactive” throughout.

On to `COc1c2c(c(C)c3c1C(=O)OC3)O[C@@]1(C)CC(O)C(C(C)(C)O)[C@](C)(CCC(=O)O)[C@H]1C2` (stereo partly specified), for which the Potency is 7.96 µM (active) in experiment [1] and 7.09 µM (active) in experiment [2].

Turning to `COc1ccc([C@H]2OC[C@H]3O[C@@H](O[C@H]4[C@@H]2NC[C@@H]4O)[C@H](O)[C@H]3O)cc1`, the Potency is 0.64 µM (active) in experiment [1] and 0.404 µM (active) in experiment [2].

Turning to `Oc1cc(CNC(=S)/C=C/c2cc(O)c(O)c(Br)c2)cc(O)c1O`, the Potency in experiment [1] and in experiment [2] was 1.84 µM (active) in each case.

On to `COc1cccc(-c2cn(-c3ccc(CCN4CCC(O)CC4)cc3)c3ncnc(N)c23)c1`, for which the figures for the Potency in experiment [1] and in experiment [2] were 2.06 µM (active) and 2.31 µM (active), respectively.

With `COc1c(C)cnc(Cn2cc(C#CCC(C)(C)O)c3c(Cl)nc(N)nc32)c1C`, the values for the Potency in experiment [1] and in experiment [2] were 0.0116 µM (active) and 0.0206 µM (active), respectively.

On to `Cc1cc2nc(NCCCO)n(CC(=O)c3cc(C(C)(C)C)c(O)c(C(C)(C)C)c3)c2cc1C`, for which the Potency in experiment [1] and in experiment [2] was 8.2 µM (active) throughout.
